Reference: the supplement of paper PMC6518042

System: Pectobacterium parmentieri SCC3193
Assay: DuctApe activity index (growth/respiration on compound as sole nutrient source, blank-subtracted) (activity index (0-3)); higher = stronger utilization of the compound, active = 3 or more
Settings: nutrient role (plate category): carbon
Experimental: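 Biolog Phenotype Microarray plates PM1, PM2A (carbon), PM3 (nitrogen) and PM4 (phosphorus/sulfur) inoculated with P. parmentieri SCC3193 in M9-C minimal salts medium with Biolog dye A, and read in the OmniLog for 46 h. Each well was tested in triplicate and the experiment was run twice. DuctApe computed a blank-subtracted activity index (AV, 0-3) from the mean curves; growth is positive at AV >= 3 and negative at AV <= 2.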

Row | SMILES | DuctApe activity index
1 | N#C[C@H](O[C@@H]1O[C@H](CO[C@@H]2O[C@H](CO)[C@@H](O)[C@H](O)[C@H]2O)[C@@H](O)[C@H](O)[C@H]1O)c1ccccc1 [Amygdalin] | 0 (inactive)
2 | NCCc1ccc(O)cc1 [Tyramine] | 0 (inactive)
3 | NCC(O)c1ccc(O)cc1 (racemic) [D,L-Octopamine] | 0 (inactive)
4 | NCCc1ccccc1 [Phenylethylamine] | 0 (inactive)
5 | O=C(O)CCCO [g-Hydroxybutyric acid] | 0 (inactive)
6 | O=C(O)CC(Br)C(=O)O (centres undefined) [Bromosuccinic acid] | 3 (active)

Same assay, conditions: nutrient role (plate category): nitrogen

Row | SMILES | DuctApe activity index
7 | O=C1NC(=O)C(=O)C(=O)N1 [Alloxan] | 0 (inactive)
8 | CCN [Ethylamine] | 0 (inactive)
9 | CN [Methylamine] | 0 (inactive)
10 | NCCc1ccc(O)cc1 [Tyramine] | 0 (inactive)
11 | NCCc1ccccc1 [b-Phenylethylamine] | 0 (inactive)
12 | O=[N+]([O-])O [Nitrate] | 0 (inactive)

Same assay, conditions: nutrient role (plate category): phosphate & sulphur

Row | SMILES | DuctApe activity index
13 | OP(O)(O)=S [Thiophosphate] | 1.5 (inactive)
14 | NCCP(=O)(O)O [2-Aminoethyl Phosphonic acid] | 0 (inactive)
15 | CN(CC(=O)O)C(=N)NP(=O)(O)O [Phosphocreatine] | 2 (inactive)
16 | OP(O)(=S)S [Dithiophosphate] | 1.5 (inactive)
17 | O=PO [Hypophosphite] | 0 (inactive)
18 | CCOP(=O)(OCC)OCC [Triethyl Phosphate] | 0 (inactive)
19 | CCSCCC(N)C(=O)O (racemic) [DL-Ethionine] | 0 (inactive)
